Here are results for 20 molecules from PubChem BioAssay (NCATS).

Experiment [1] in a line: qHTS assay for measurement of the activity of small molecule inhibitors on Zika virus induced Caspase-3 activity in human astrocytoma cells (AID 1224859; active means well fitted curve in the direction sought with a large enough effect; an effect the other way counts as inactive or inconclusive). The method, boiled down:
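Caspase activation in ZIKV-infected SNB-19 cells (2 FFU/cell, 6 h) measured by Caspase-Glo 3/7 luminescence after 30 min RT; compound pre-incubated 1 h; normalised to uninfected and infected controls.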
For orientation: qHTS replaces the single test concentration by a dilution series.

Experiment [2] is described as follows: Natriuretic polypeptide receptor (hNpr1) antagonism - Pilot counterscreen GloSensor control cell line (AID 1347045). Further: potency means the concentration at half of the fitted maximal effect. The method, boiled down: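 HEK293 cells carrying the GloSensor cGMP sensor (GIP/pGS-40F) were loaded with 2% GloSensor reagent for 2 h, exposed to compounds for 30 min, and then stimulated with 50 uM sodium nitroprusside for 20 min at room temperature.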

For experiment [3], the target named is Atrial natriuretic peptide receptor 2 (Homo sapiens) (UniProt P20594). The experiment is described as follows: Natriuretic polypeptide receptor (hNpr2) antagonism - Pilot subtype selectivity assay (AID 1347050). Further: potency means the concentration at half of the fitted maximal effect. An outline of the steps: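 Pilot selectivity screen against hNpr2: HEK293 cGMP-sensor cells are treated with LOPAC1280 compounds, then with hNppC peptide at 1 nM final. The cGMP-driven luminescence change over 20 min at room temperature is the read-out.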

The nature of experiment [4]: NS1 protein of Zika virus - qHTS assay to identify small molecule inhibitors in human HEK 293 cells (AID 1347053; active means well fitted curve in the direction sought with a large enough effect; an effect the other way counts as inactive or inconclusive; further: series mostly up to about 46 µM; nearly all actives have a fitted effect of over 55% in size). An outline of the steps: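 Inhibition of NS1 expression was scored in HEK 293 cells given compound 1 h ahead of MR766 virus (MOI = 0.5). Following 24 h at 37 C, two anti-NS1 antibodies generated a TR-FRET signal, scaled between uninfected and infected controls.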

The target of experiment [5] is T1, Tyrosine-protein phosphatase non-receptor type substrate 1 (Homo sapiens) + Leukocyte surface antigen CD47 (Homo sapiens) (UniProt P78324+Q08722). The experiment is described as follows: CD47-SIRPalpha protein protein interaction - LANCE assay qHTS validation (AID 1347057; active means well fitted curve in the direction sought with a large enough effect in the signal ratio, with a control signal flat, not every such curve was filed as active; the % refers to the signal ratio; further: series mostly up to about 38 µM). An outline of the steps: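 First, His-tagged CD47 and Eu-labelled anti-His antibody met the compound for 30 min; next, site-specifically biotinylated SIRPalpha was added for 30 min; finally streptavidin-APC was added before reading the TR-FRET ratio.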
(In general: Time-resolved FRET reads energy transfer from a long-lived donor to a nearby acceptor.)

Experiment [6] has as its target T1, Tyrosine-protein phosphatase non-receptor type substrate 1 (Homo sapiens) + Leukocyte surface antigen CD47 (Homo sapiens). Briefly: CD47-SIRPalpha protein protein interaction - Alpha assay qHTS validation (AID 1347059; active means well fitted curve in the direction sought with a large enough effect; an effect the other way counts as inactive or inconclusive;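 further: bead proximity luminescence from CD47 binding SIRPalpha after compound preincubation with SIRPalpha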). The method, boiled down: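 Binding is measured by AlphaScreen proximity: Ni-NTA acceptor beads capture His-CD47, streptavidin donor beads capture biotin-SIRPalpha. Each of three additions (SIRPalpha with compound, CD47, beads) incubates 30 min at room temperature protected from light.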

For experiment [7], the target named is Parathyroid hormone/parathyroid hormone-related peptide receptor (Homo sapiens) (UniProt Q03431). Briefly: qHTS for PTHR1 Agonists: Optimization Screen against the NCGC LOPAC library (AID 1347079; active means well fitted curve in the direction sought with a large enough effect; an effect the other way counts as inactive or inconclusive;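 further: GloSensor cAMP luminescence in HEK-293 GP2 cells expressing human PTHR1 with IBMX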). The method, boiled down:
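Compounds were tested across a qHTS titration. PTHR1-expressing GP2 cells report cAMP rises via GloSensor luminescence after 1 hr compound exposure at 37C with IBMX present.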

In experiment [8] the target is Atrial natriuretic peptide receptor 1 (Homo sapiens) (UniProt P16066). The experiment is described as follows: Natriuretic polypeptide receptor (hNpr1) antagonism - Pilot screen (AID 1347049).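 Further: agonist-evoked cGMP luminescence read 20 min after hNppA addition.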 Further: potency means the concentration at half of the fitted maximal effect. An outline of the steps:
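Readout is cGMP-driven firefly luciferase luminescence in HEK293 cells carrying hNpr1 and a PDE5-domain GloSensor, read before and 20 min after 0.1 nM hNppA stimulation. Cells had 2% substrate reagent for 2 h and test compound for 30 min.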

In experiment [9] the target is T1, Tyrosine-protein phosphatase non-receptor type substrate 1 (Homo sapiens) + Leukocyte surface antigen CD47 (Homo sapiens). Briefly: CD47-SIRPalpha protein protein interaction - HTRF assay qHTS validation (AID 1347058; active means well fitted curve in the direction sought with a large enough effect in the signal ratio, not every such curve was filed as active; the % refers to the signal ratio;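 further: recombinant soluble extracellular CD47 with His tag and biotinylated SIRPalpha domains; series mostly up to about 38 µM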). The method, boiled down:
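TR-FRET read (Ch1/Ch2 ratio) of soluble extracellular CD47 and Avi-biotinylated SIRPalpha domains in PBS pH 7.4 with 0.05% IGEPAL; 7-point compound titration. Sequential 30 min room-temperature steps; non-biotinylated SIRPalpha as control inhibitor.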

Results filed as inconclusive are left out. The source made the active and inactive calls. Unless noted, the call rests on the fitted dose curve.

T1 sequence (P78324 whole entry, looked up): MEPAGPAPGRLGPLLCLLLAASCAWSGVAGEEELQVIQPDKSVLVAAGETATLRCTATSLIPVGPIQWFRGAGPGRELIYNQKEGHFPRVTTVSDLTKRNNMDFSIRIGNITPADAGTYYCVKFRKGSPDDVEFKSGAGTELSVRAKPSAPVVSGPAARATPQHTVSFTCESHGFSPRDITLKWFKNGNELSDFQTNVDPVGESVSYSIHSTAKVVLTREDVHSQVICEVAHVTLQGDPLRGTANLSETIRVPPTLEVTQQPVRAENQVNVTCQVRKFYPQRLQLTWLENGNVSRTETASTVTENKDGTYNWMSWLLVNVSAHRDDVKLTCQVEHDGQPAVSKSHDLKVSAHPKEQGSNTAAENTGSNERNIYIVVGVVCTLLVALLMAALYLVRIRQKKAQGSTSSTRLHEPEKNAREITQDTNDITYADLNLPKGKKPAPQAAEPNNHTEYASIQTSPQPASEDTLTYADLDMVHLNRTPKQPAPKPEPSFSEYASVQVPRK
T1 sequence (Q08722 whole entry, looked up): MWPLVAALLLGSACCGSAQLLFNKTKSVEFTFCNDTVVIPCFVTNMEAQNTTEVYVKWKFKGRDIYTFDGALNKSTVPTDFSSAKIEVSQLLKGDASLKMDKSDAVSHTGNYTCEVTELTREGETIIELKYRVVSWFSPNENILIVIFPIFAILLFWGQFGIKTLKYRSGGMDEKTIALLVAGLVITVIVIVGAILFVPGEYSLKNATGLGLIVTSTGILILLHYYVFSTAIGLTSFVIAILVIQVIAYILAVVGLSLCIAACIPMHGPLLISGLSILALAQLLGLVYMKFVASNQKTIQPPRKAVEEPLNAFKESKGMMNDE
Sequence of Atrial natriuretic peptide receptor 2 (Homo sapiens) (P20594 whole entry, looked up): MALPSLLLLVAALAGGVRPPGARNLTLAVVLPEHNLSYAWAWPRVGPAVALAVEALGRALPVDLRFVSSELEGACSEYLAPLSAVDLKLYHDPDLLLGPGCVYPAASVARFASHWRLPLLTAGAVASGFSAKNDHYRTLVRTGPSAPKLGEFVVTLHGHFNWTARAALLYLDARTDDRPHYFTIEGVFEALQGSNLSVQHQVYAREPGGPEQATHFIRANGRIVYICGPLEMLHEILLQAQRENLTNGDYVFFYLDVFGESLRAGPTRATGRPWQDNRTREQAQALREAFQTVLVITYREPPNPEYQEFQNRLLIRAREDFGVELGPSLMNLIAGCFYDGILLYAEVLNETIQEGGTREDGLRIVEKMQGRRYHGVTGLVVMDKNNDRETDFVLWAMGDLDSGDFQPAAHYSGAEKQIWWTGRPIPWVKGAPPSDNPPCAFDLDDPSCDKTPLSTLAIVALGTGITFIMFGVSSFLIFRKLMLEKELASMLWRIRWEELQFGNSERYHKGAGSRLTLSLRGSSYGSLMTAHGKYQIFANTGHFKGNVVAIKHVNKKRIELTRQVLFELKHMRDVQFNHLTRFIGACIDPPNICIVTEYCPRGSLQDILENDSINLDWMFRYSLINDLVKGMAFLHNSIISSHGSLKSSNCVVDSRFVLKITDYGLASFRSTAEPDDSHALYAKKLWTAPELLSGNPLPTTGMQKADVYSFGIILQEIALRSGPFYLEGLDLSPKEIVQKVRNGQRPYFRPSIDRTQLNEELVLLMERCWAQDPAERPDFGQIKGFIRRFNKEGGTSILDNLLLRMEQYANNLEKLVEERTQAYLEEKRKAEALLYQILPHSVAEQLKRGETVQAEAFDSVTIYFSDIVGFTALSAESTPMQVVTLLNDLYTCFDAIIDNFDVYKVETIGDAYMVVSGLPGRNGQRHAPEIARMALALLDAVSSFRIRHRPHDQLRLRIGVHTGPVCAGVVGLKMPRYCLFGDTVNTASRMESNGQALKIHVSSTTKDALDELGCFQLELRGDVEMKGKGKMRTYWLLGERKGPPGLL
Sequence of Atrial natriuretic peptide receptor 1 (Homo sapiens) (P16066 whole entry, looked up): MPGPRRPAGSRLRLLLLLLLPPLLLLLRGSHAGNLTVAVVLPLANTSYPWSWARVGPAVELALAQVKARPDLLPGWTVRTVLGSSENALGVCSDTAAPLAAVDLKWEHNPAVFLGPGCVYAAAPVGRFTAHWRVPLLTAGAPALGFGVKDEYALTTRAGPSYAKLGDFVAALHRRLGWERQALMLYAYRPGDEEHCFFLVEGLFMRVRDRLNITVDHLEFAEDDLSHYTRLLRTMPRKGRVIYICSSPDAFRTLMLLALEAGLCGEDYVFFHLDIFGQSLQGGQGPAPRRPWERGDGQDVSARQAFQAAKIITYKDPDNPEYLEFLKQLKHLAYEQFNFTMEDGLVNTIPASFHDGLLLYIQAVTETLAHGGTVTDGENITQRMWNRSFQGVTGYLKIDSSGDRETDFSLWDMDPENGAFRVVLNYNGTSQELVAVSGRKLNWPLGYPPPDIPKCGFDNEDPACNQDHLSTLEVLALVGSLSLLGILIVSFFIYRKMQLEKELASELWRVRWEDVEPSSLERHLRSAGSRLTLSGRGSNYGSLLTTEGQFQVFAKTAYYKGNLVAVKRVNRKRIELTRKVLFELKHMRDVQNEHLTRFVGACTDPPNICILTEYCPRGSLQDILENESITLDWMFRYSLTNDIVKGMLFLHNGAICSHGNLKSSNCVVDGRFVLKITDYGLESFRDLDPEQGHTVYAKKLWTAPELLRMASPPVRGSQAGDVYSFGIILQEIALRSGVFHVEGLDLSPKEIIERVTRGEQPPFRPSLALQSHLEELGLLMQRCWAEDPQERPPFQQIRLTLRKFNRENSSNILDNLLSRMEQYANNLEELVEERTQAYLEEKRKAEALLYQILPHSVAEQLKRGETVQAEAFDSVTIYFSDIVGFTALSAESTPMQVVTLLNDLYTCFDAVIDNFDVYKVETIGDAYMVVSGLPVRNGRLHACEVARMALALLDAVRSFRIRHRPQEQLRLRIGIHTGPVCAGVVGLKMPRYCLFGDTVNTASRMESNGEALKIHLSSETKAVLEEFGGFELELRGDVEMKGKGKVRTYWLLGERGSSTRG
Sequence of Parathyroid hormone/parathyroid hormone-related peptide receptor (Homo sapiens) (Q03431 whole entry, looked up): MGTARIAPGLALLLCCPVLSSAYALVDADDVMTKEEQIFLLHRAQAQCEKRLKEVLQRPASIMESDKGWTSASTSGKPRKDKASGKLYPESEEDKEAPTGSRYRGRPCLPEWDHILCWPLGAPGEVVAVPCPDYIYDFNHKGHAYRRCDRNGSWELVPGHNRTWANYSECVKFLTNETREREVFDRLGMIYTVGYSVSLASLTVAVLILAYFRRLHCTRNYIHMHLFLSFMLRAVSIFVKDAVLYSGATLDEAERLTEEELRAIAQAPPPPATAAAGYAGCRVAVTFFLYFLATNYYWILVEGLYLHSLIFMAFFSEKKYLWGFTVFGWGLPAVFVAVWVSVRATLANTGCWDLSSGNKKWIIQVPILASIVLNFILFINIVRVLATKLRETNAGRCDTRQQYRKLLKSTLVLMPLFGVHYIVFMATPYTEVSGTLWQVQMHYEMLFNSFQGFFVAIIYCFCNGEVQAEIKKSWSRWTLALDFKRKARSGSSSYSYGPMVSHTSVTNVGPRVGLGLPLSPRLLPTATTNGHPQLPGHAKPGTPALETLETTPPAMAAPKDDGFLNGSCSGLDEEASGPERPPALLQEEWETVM

Take `CCOC(=O)N1CCN(/[N+]([O-])=N/Oc2ccc([N+](=O)[O-])cc2[N+](=O)[O-])CC1`: the Potency result in [1], in [4], in experiment [5], in [6] and in experiment [7] was “inactive” in each case. The Potency is 5.21 µM (active) in experiment [2] and 10.4 µM (active) in experiment [3].

In the case of `CN1CCC[C@H]1c1cccnc1`, the Potency entry in experiment [1], in [2], in experiment [8], in experiment [3] and in experiment [7] was “inactive” throughout.

Consider `CNc1ncnc2c1ncn2[C@@H]1O[C@H](CO)[C@@H](O)[C@H]1O`, for which the Potency entry in experiment [1], in experiment [2], in experiment [8], in experiment [3], in experiment [5] and in [6] was “inactive” throughout. Also, in experiment [9], the result was inactive.

`Cc1ccc(C(=O)O[C@H](C(=O)O)[C@@H](OC(=O)c2ccc(C)cc2)C(=O)O)cc1` (tested in a mixture with another compound): the Potency result in experiment [1], in [2] and in [3] was “inactive” each time.

Consider `NC(=S)c1ccc[n+]([C@@H]2O[C@@H](COP(=O)([O-])OP(=O)(O)OC[C@H]3O[C@@H](n4cnc5c(N)ncnc54)[C@H](OP(=O)(O)O)[C@@H]3O)C(O)C2O)c1` (some centres not stated), for which the Potency result in experiment [1], in experiment [2], in [8], in experiment [3], in experiment [4] and in [5] was “inactive” each time. Further, the Potency entry in experiment [6] and in experiment [7] was “inactive” throughout. In [9], the result was inactive.

For `CNC(=O)[C@H]1O[C@@H](n2cnc3c(NCc4cccc(I)c4)ncnc32)[C@H](O)[C@@H]1O`, the Potency entry in experiment [1], in experiment [2], in experiment [8], in experiment [3], in [4] and in experiment [5] was “inactive” in each case. The Potency entry in experiment [6] and in experiment [7] was “inactive” each time. Besides, the result in experiment [9] was inactive.

For `CN(C)CCCO[C@@H]1[C@H]2OC(C)(C)O[C@H]2O[C@@H]1[C@H](O)CO`, the Potency entry in experiment [1], in experiment [2], in [8], in experiment [3] and in [7] was “inactive” throughout.

Turning to `CCCn1c(=O)c2[nH]c(-c3ccc(OCC(=O)NCCN)cc3)nc2n(CCC)c1=O`, the Potency result in [1], in [2], in experiment [8], in [3] and in [7] was “inactive” throughout.

Regarding `C[N+](C)(C)CC(=O)[O-]`, the Potency entry in [1], in experiment [2], in experiment [8], in [3] and in experiment [7] was “inactive” in each case.

On to `O=[N+]([O-])c1ccc(CSc2ncnc3c2ncn3[C@@H]2O[C@H](CO)[C@@H](O)[C@H]2O)cc1`, for which the Potency entry in [1], in [2], in experiment [8], in experiment [3], in experiment [4] and in experiment [5] was “inactive” throughout. Besides, the Potency entry in experiment [6] and in experiment [7] was “inactive” throughout.

Regarding `NC(=S)NCCC[C@H](N)C(=O)O`, the Potency entry in experiment [1], in experiment [2], in [8], in experiment [3] and in experiment [7] was “inactive” in each case.

With `O=C1NC(=O)/C(=C/c2ccc3nccnc3c2)S1`, the Potency entry in [1], in experiment [2], in experiment [8], in experiment [3], in experiment [4] and in [5] was “inactive” in each case. The Potency entry in [6] and in [7] was “inactive” each time.

`Cc1ccc(S(=O)(=O)/C=C/C#N)cc1`: the Potency result in [1], in [8], in [5], in experiment [6] and in experiment [7] was “inactive” throughout. Also, the Potency in experiment [2] and in [3] was 9.27 µM (active) in each case. The result in experiment [9] was inactive.

As to `O=[N+]([O-])c1ccc2c(c1)S(=O)(=O)C=C2`, the Potency entry in experiment [1], in experiment [5], in experiment [6] and in experiment [7] was “inactive” each time. Besides, the Potency was 9.27 µM (active) in experiment [2], 10.7 µM (active) in [8] and 5.85 µM (active) in [3].

Turning to `CSc1nc(N)c2ncn([C@@H]3O[C@H](COP(=O)(O)OP(=O)(O)OP(=O)(O)O)[C@@H](O)[C@H]3O)c2n1`, the Potency entry in experiment [1], in experiment [2], in [8], in experiment [3], in experiment [4] and in experiment [5] was “inactive” in each case. Besides, the Potency result in experiment [6] and in [7] was “inactive” throughout. Further, the result in experiment [9] was inactive.

Regarding `N.N.O=C(O)C1(C(=O)O)CCC1.[Pt]`, the Potency result in [1], in experiment [2], in experiment [8], in experiment [3] and in experiment [7] was “inactive” throughout.

For the molecule `O=c1[nH]c2cc(Cl)c(Cl)cc2[nH]c1=O`, the Potency entry in experiment [1], in experiment [2], in experiment [8], in [3] and in experiment [7] was “inactive” each time.

For the molecule `O=C1/C(=C/c2ccsc2)CC/C1=C\c1cccs1`, the Potency result in experiment [1], in experiment [4], in [5], in experiment [6] and in experiment [7] was “inactive” in each case. For the same molecule, the Potency was 1.47 µM (active) in [2] and 6.01 µM (active) in experiment [8].

For `N=C(N)SCCc1ccc(CCSC(=N)N)cc1`, the Potency entry in experiment [1], in experiment [2], in experiment [8], in experiment [3] and in [7] was “inactive” in each case.

For the molecule `CC(COc1ccc(/C=C/c2ccccc2)cc1)[N+](C)(C)C` (configuration not stated), the Potency entry in experiment [1], in [2], in [8], in experiment [3] and in [7] was “inactive” each time.
